Some of the results follow. A number with no mark means an inactive call. The source made the active and inactive calls.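 The calls were made as follows: active = average inhibition across triplicates above the hit cutoff set in the primary screen (cut at about 32% in these data); inactive = the rest.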

Female germline-specific tumor suppressor gld-1 (Caenorhabditis elegans), sequence (Q17339 whole entry, looked up): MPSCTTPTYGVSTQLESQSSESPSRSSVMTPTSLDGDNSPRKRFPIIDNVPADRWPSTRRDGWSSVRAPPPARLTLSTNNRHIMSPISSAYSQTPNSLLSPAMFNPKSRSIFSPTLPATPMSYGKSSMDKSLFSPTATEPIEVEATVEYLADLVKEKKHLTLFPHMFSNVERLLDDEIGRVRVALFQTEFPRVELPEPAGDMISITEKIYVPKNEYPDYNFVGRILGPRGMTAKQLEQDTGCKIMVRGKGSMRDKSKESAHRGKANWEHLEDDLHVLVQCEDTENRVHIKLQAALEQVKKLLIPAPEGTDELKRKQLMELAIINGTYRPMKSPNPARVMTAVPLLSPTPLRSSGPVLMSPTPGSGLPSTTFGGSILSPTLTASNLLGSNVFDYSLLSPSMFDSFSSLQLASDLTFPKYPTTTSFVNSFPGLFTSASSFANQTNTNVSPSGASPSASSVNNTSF

The assay concerns the target Female germline-specific tumor suppressor gld-1 (Caenorhabditis elegans) (UniProt Q17339). Kind of assay: C. elegans GLD-1 RNA interaction blockers – biochemical, fluorescence polarization, triplicate, confirmation (AID 2459).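 Also: 0% = GLD-1 with RNA probe and DMSO and 100% = wells lacking GLD-1.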 As to conditions: GLD-1/FL-TGE RNA fluorescence polarization, at 5.96 µM, stronger effect = higher value.
As for `CNC(=S)NNC(=O)c1oc2nc(-c3ccccc3)cc(-c3ccco3)c2c1N`, the inhibition is -4.28%.

Take `COc1ccc(Nc2ccc([N+](=O)[O-])cn2)cn1`: the inhibition was 18.7%. In the case of `Cc1cc2ccccc2n1CCC(=O)O` it was 10.1%; in that of `CCCN(CC(=O)Nc1ccccc1OC)C(=O)CCC(=O)c1ccc(F)cc1`, -0.97%. Under `O=C1c2ccccc2-c2ncnc3c(N4CCOCC4)cc(N4CCOCC4)c1c23` stands -4.23%. On to `Cc1ccccc1Nc1nc(N)nc(CSc2nnc3ccccn23)n1`, for which the inhibition is -3.26%.

With `CC1CC(C)CN(S(=O)(=O)c2cccc(C(=O)N3C(=O)c4cccc(N)c4C3=O)c2)C1` (stereo not given), the inhibition was 1.78%. In the case of `CN(CCOc1ccccc1)C(=O)c1cc(-c2ccco2)nc2ccccc12`, the inhibition was -3.07%. In the case of `CCCn1c(C2CCCN2c2nc(-c3ccc(C)cc3)cs2)nc2cc(Cl)c(N3CCCCC3)cc21` (stereo not given) it was -4.07%; in that of `CC(NC(=O)CSc1nc2c(cc1C#N)CN(C)CC2)c1ccccc1` (stereo not given), -6.45%; in that of `COC(=O)CCCC1=CC2=CC(=O)C(C)(OC(=O)c3cccs3)C(=O)C2=CN1c1cccc(C#N)c1` (stereo not given), 8.48%.

`C=C1CCN([C@@H](Cc2ccccc2)C(=O)N2CCOCC2)S(=O)(=O)c2ccccc21`: the inhibition was -0.33%. Under `CCOc1cc(C2C(C(=O)OC)=CN(C3CCCC3)C=C2C(=O)OC)cc(Br)c1O` stands 31.8% (active); under `O=C1c2ccccc2C(=O)c2c1cccc2N1CCN(CCO)CC1`, 16.5%. `Oc1ccc2ccccc2c1N=Nc1nccs1`: the inhibition is 8.17%. As for `COCCOC(=O)c1sc(=S)n(CCOC)c1N`, the inhibition was 47.7% (active). Consider `N#C/C(=C(\O)C(F)(F)F)c1nnc2n1CCCCC2`, for which the inhibition is -8.93%. Regarding `CCOc1ccc2nc(N3CCCN(C(=O)Nc4ccccc4C)CC3)c(C#N)cc2c1`, the inhibition is 52.2% (active). In the case of `O=c1[nH]cccc1-c1nc2ccccc2n1Cc1ccc(Cl)cc1` it was -6.98%. Under `COc1cc(C(=O)NCc2ccc3c(c2)cc(C)n3C)cc(OC)c1OC` stands 5.96%. For the compound `CN(C)c1ccc(Nc2c3c4c(cccc4n(C)c2=O)C(=O)c2ccccc2-3)cc1`, the inhibition is 63.3% (active). Turning to `Cc1ccc(/C=N/NC(=O)COc2ccccc2-c2ccccc2)cc1`, the inhibition is -5.49%. Under `COC(=O)c1sc(NC(=S)NC(=O)c2ccc(C)cc2)nc1C` stands -1.92%; under `COC(=O)c1cc(CNC(=O)CC(C)c2ccccc2)ccc1OC` (stereo not given), -6.47%. Under `COc1cc([C@H](Cc2ccccc2)NC(C)=O)oc(=O)c1` stands 25.8%; under `O=c1[nH]c(=O)c2nc3ccccc3nc2[nH]1`, 101% (active).

`Cc1ccc(C)c(S(=O)(=O)N2CCN(C(=O)Nc3ccccc3)CC2)c1`: the inhibition is 2.41%. Regarding `COc1ccc(-c2nc(CS(=O)CC(=O)NCc3ccccn3)c(C)o2)cc1` (stereo not given), the inhibition was 61.1% (active).

For `COc1ccc2[nH]c(C)c(CCN(Cc3cccs3)C(=S)Nc3ccccc3OC)c2c1`, the inhibition was -3.16%. In the case of `N#CC1=C(N)C(C#N)(C#N)[C@H](c2ccsc2)[C@H]2COCC=C12` it was 7.34%.
